# Compound activity as filed in PubChem BioAssay.
# Compounds with a hit are over-represented: about 0.3% of the library has one in this group of screens.
# mcGAS lum – cyclic GMP-AMP synthase inhibitors, mouse, primary biochemical chemiluminescence; inhibition, % at 12.5 µM; AID 1259399, 2018; recombinant cGAS, Kinase-Glo ATP depletion luminescence; 160,000 compounds, 0.15% hits; Q8C6L5;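 note: 0% = negative control wells and 100% = reference inhibitor with no enzyme activity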
# Target sequence (Q8C6L5 whole entry, looked up): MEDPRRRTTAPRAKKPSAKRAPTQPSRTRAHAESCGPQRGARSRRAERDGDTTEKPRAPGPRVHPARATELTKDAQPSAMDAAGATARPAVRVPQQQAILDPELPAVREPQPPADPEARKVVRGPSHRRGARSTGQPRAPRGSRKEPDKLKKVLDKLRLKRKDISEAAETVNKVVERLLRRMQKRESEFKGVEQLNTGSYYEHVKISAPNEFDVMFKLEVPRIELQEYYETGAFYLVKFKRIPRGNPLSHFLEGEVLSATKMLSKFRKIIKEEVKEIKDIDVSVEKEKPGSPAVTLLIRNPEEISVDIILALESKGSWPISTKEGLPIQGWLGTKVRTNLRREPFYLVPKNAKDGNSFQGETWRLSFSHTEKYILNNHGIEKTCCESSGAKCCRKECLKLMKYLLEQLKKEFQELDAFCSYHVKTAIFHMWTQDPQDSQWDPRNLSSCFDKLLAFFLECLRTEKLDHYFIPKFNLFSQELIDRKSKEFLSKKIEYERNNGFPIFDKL
# hcGAS inh – Primary biochemical luminescence assay for human cyclic GMP-AMP synthase inhibitors | Q8N884 | recombinant h-cGAS, ATP depletion, Kinase-Glo luminescence | inhibition, % at 12.5 µM | 290,000 compounds, 0.081% hits | AID 1259398, 2018;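 note: 0% = vehicle reaction and 100% = reaction without DNA for no activity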
# NPYLR7 ag – agonists of mosquito NPYLR7 receptor, primary screen, cell-based, Aedes aegypti, calcium fluorescence, mosquito biting behavior. Aedes aegypti neuropeptide Y-like receptor 7 (NPYLR7). HEK293T NPYLR7/Galpha15, GCaMP6s calcium fluorescence. activation, % at 10 µM. 270,000 compounds, 0.15% hits. AID 1259423, 2018; in the data active = activation above about 40%;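 note: 0% = vehicle and 100% = reference agonist at the receptor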
# Active calls of the source: *; nt = not tested or not shown; ! = a repeat was not active. Cut-off read from the data, not from the text of the source, unless noted: active = inhibition above about 40%; inactive = the rest.
SMILES,mcGAS lum,hcGAS inh,NPYLR7 ag
Cc1cccc(C(C)OC(=O)C(C)(C)C#N)c1 (configuration not stated),nt,-17,-3
C=CCN1C(=O)C(Cc2ccc(OC)cc2)S/C1=N/N=C\c1cccs1 (configuration not stated),-5,1,88*
N#CC1C(=N)Oc2n[nH]c(C(F)(F)F)c2C1c1ccco1 (configuration not stated),1,0,5
O=c1c2c3c(sc2ncn1CCc1nc2c(s1)CCC2)CNCC3,nt,-6,nt
O=C(CCCc1cccs1)N1CCCC(CNS(=O)(=O)c2cccs2)C1 (configuration not stated),nt,-5,21
CCOc1cccc(OCCCOc2ccc([N+](=O)[O-])cc2)c1,nt,-6,-6
CN(C)CCC1CN(C(=O)c2[nH]cnc2-c2ccccc2)CCO1 (configuration not stated),-13,-4,nt
O=C1c2ccc(-c3nc4ccccc4c(=O)o3)cc2C(=O)N1c1ccc(Br)cc1,-2,-3,4
CC1CCCCN1c1cc(C(F)(F)F)nc(SCc2ccc(C(=O)NCc3cccnc3)o2)n1 (configuration not stated),-2,3,2
Cc1cc(-c2ccccc2)cc2c3ccccc3c3ccccc3[n+]12,27,41*,-6
N#CC(=Cc1ccc(C=C(C#N)c2nnc3n2CCCCC3)cc1)c1nnc2n1CCCCC2,nt,-3,2
CCNC(=O)CSc1ccc2c3c(cccc13)C(=O)c1ccccc1-2,nt,2,37
Cc1ccccc1C1c2ccsc2CCN1CCC(=O)N1CCCN(C(=O)C(C)(C)CCl)CC1 (configuration not stated),-8,-3,19
COc1ccc(C=CC(=O)c2ccc(C)o2)cc1OC,nt,-3,4
O=C(CN1C(=O)SC(=Cc2ccc(N3CCCCCC3)o2)C1=O)N1CCCCCC1,nt,-3,45*
COc1cc2oc(=O)c3c4c(cc5ccc(c1CCN(C)C)c2c53)OCO4,52*,44*,2
OC=c1ccc2cccc3nc(C(F)(F)F)nc1c23,nt,4,77*
COc1ccccc1-c1cc(C(=O)NCCCN2CCOCC2)n2nc(-c3ccc(Cl)cc3)cc2n1,42*,-2,17
O=C(O)CCN1C(=O)/C(=C/c2ccc(O)cc2)SC1=S,0,-4,92*
COc1ccc(/C=C2\Oc3c(ccc4c3CN(Cc3ccncc3)CO4)C2=O)cc1,-3,1,67*
Cc1cc(O)c(CN2CCCCC2)c2c1C(=O)/C(=C/c1cc3ccccc3o1)O2,-5,-4,50*
CN(C)c1ccc(/C=C2\N=C(c3cccc(F)c3)OC2=O)cc1,-5,-7,6
COc1cccc(OC)c1C(=O)Nc1ccc(-n2nc(OCC(C)C)nc2-c2ccccc2C)cc1,-6,0,13
CCOC(=O)c1ccc(N=c2oc3ccccc3cc2-c2nc3ccccc3[nH]2)cc1,-5,-4,0
COCC(C)NS(=O)(=O)c1sc2c(c1C(=O)OC)CCN(Cc1cc(C)ccc1C)C2 (configuration not stated),nt,-11,4
SMILES,mcGAS lum,hcGAS inh,NPYLR7 ag
CC(C)CN1C(=O)C(=Cc2c(N3CCN(CCO)CC3)nc3ccccn3c2=O)SC1=S,-5,-4,79*
O=c1cc(O)c2ccc(O)cc2o1,0,3,3
COc1cc(C=C2C(=O)N(C)C(=O)N(C)C2=O)cc(I)c1O,12,12,5
Nc1c(O)ccc2c1C(=O)c1ccccc1C2=O,-6,-7,2
COc1cc(Br)c(OC)c(C(=O)O)c1,nt,-6,7
N#CC1C(=N)Oc2cc(N)ccc2C1c1ccccc1I (configuration not stated),nt,-3,26
N#CCOc1ccc(NC(=O)Cc2ccc(Cl)cc2)cc1,nt,-6,1
CC(C)c1ccccc1NS(=O)(=O)c1cc(C(=O)O)ccc1Br,-9,2,-1
C=CCOc1c(Br)cc(/C=N\NC(=O)COc2nc(C)c(Br)c(COC)c2C#N)cc1Br,-4,-7,10
CN(c1cc(Cl)nc(N)n1)C(C1CC1)C1CC1,nt,-8,11
CCCN1CCc2c(sc3c2c(NC(CC)CO)nc2nnnn23)C1 (configuration not stated),nt,-5,69*
O=C1C(Sc2ncn[nH]2)=CC(=NS(=O)(=O)c2ccccc2)c2ccccc21,51*,38,9
CCc1onc(C)c1C1CCCN1C(=O)CC(C)C (configuration not stated),-3,-3,nt
O=C(CCl)Nc1nc(-c2ccccc2Cl)cs1,60*,-3,3
O=C(O)c1ccc2c(c1)C1C=CCC1C(c1ccc(Br)cc1)N2 (configuration not stated),100*,77*,-7
O=c1c(O)c(-c2ccccc2)oc2cccc(O)c12,nt,-2,1
CC1C(=O)N(c2cccc(C(F)(F)F)c2)CCN1C(=O)c1cccc(Br)c1 (configuration not stated),-4,-4,-3
COc1ccc(N2C(=O)/C(=C\c3ccc[nH]3)N(C)C2=S)c([N+](=O)[O-])c1,-8,-4,46*
N#CC1C(=N)Oc2cc(O)ccc2C1c1ccccc1I (configuration not stated),2,4,82*
O=c1cc(-c2ccccc2)[nH]n1-c1c(F)c(F)c(F)c(F)c1F,-4,-3,5
CC(C)CN(Cc1ccsc1)CC(O)COc1ccc(Cl)cc1 (configuration not stated),-4,-6,6
CCN1CCN(C(=O)c2ccc(Cn3ccsc3=NC(=O)c3ccc(OC)c(OC)c3)o2)CC1,nt,-16,45*
CC(NCCC(c1ccccc1)c1ccccc1)c1ccccc1 (configuration not stated),-5,-4,59*!
COCc1c(Br)c(C)nc(OCC(=O)N/N=C\c2cc(I)c(O)c(OC)c2)c1C#N,5,4,-5
O=C1NC(=S)SC1=Cc1ccc(F)cc1,38,15,2
SMILES,mcGAS lum,hcGAS inh,NPYLR7 ag
O=C(NN=Cc1ccccc1C(F)(F)F)c1ccco1,-1,-2,-2
Cc1ccc(S(=O)(=O)NC(=O)CN2CCCCCC2=O)c(C)c1,nt,-6,-5
COc1ccc(S(=O)(=O)Oc2cc(CN(CC(C)C)C(=O)Nc3ccccc3OC)ccc2OC)cc1,-5,-3,2
Cc1cccc(C2=NC(=Cc3cccc(C#N)c3)C(=O)O2)c1,nt,3,-1
CC1CC(C)CN(Cc2csc(NC(=O)c3cc(F)cc(F)c3)n2)C1 (configuration not stated),-3,2,-5
COc1cc(/C=C2/SC(=S)N(CC(=O)O)C2=O)cc(Br)c1O,-4,-12,-1
CN1C(=CP(=O)(N(C)C)N(C)C)C(C)(C)c2ccccc21,nt,3,1
Nc1ncnc2c1ncn2C1O[C@H](CO)[C@@H](O)[C@@H]1O (some centres not stated),-5,-9,-4
